Data reported in PubChem BioAssay.
For some of these results: Entries with a potency or affinity are not part of this list. Activity calls are given as the source filed them.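 Rule for the calls, unless noted: active = calcium signal cut by more than 3 SD below the full-agonist control yet still positive, in both repeats and the earlier primary screen; inactive = the rest.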

Key:
[1] = test system: TRPC4 beta (transient receptor potential cation channel C4), mouse; test: activators of mouse TRPC4 channel, confirmation, cell-based, Fluo4 calcium, HEK293 TRPC4beta/mu-opioid, duplicates, 10 µM (AID 2426;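 active = fluorescence ratio normalized to control raised more than 50% in primary screen plus both repeat runs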); conditions: Fluo4 calcium fluorescence, at 10 µM; stronger effect = higher value
[2] = test system: transient receptor potential cation channel C4 beta (TRPC4), mouse; test: activators of mouse TRPC4 channel, confirmation, cell-based, second round, Fluo4, HEK293 TRPC4beta/mu-opioid, 1 µM (AID 2461;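 active = primary screen active and over 50% activation in each of two duplicate runs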); conditions: Fluo4 calcium fluorescence, at 1 µM; stronger effect = higher value
[3] = test system: TRPC4 (transient receptor potential cation channel C4 beta), mouse; test: positive allosteric modulators of mouse TRPC4, confirmation, cell-based, second round, Fluo-4, HEK293 TRPC4beta/mu-opioid, 1 µM (AID 2554;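 active = primary screen hit whose fluorescence ratio, in both repeats, exceeds the weak agonist control mean by 3 SD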); conditions: DAMGO EC20, Fluo-4 calcium flux, at 1 µM; stronger effect = higher value
[4] = test system: TRPC4 beta (transient receptor potential cation channel C4), mouse; test: positive allosteric modulators of mouse TRPC4, confirmation, cell-based, Fluo-4, HEK293 TRPC4beta/mu-opioid (AID 2555;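 active = primary screen hit whose calcium fluorescence ratio, in both repeats, exceeds the weak agonist control mean by 3 SD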); conditions: DAMGO EC20, Fluo-4 calcium flux, at 10 µM; stronger effect = higher value
[5] = molecular target: Short transient receptor potential channel 4 (Mus musculus) (UniProt Q9QUQ5); test: inhibitors of mouse TRPC4 channel, confirmation, cell-based, Fluo4, HEK293 TRPC4beta/mu-opioid (AID 2636); conditions: DAMGO, Fluo4 calcium flux, at 10 µM; stronger effect = higher value
Sequence of Short transient receptor potential channel 4 (Mus musculus) (Q9QUQ5 whole entry, looked up): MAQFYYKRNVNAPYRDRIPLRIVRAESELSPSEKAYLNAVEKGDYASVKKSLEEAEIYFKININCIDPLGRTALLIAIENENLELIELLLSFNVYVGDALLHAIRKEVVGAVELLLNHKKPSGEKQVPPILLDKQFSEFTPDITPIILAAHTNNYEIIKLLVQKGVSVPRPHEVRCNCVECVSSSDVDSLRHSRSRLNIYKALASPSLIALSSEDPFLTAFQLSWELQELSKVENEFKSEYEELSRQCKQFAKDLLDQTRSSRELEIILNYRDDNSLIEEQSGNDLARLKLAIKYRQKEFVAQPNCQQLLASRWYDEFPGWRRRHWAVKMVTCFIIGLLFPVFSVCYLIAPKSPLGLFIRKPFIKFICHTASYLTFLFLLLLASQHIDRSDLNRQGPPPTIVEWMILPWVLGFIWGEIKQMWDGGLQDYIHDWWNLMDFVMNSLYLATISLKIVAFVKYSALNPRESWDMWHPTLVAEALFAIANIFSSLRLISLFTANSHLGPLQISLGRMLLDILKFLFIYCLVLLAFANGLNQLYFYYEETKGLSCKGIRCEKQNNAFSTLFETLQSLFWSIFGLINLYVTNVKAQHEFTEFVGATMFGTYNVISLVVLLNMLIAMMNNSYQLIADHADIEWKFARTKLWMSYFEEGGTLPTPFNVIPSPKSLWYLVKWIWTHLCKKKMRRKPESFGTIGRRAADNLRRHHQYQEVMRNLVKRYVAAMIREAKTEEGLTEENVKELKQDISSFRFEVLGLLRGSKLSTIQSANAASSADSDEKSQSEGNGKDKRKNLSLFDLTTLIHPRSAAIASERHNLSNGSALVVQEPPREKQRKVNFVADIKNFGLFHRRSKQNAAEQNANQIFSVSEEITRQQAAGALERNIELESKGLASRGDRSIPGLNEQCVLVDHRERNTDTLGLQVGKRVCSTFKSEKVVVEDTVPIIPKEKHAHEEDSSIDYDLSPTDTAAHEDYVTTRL

[6] = molecular target: Short transient receptor potential channel 4 (Mus musculus) (UniProt Q9QUQ5); test: inhibitors of mouse TRPC4 channel, confirmation, cell-based, second round, Fluo4, HEK293 TRPC4beta/mu-opioid, 1 µM (AID 2637;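 active = calcium signal ratio cut to more than 3 SD under the fully stimulated control mean yet still positive, in both repeats and the primary screen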;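 for inhibition: percent of integrated ratio relative to wells lacking test compound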); conditions: Fluo4 calcium flux, DAMGO, at 1 µM; stronger effect = higher value
[7] = molecular target: Short transient receptor potential channel 4 (Mus musculus) (UniProt Q9QUQ5); test: mouse TRPC4 channel activators, dose response, cell-based, HEK293 TRPC4/mu-opioid, Fluo-4 calcium (AID 434937;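 active = primary screen activator hit with a dose response curve and TRPC4 channel activation at any tested dose; inactive = no activation, no dose response, or not a primary hit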)
[8] = molecular target: Short transient receptor potential channel 4 (Mus musculus) (UniProt Q9QUQ5); test: TRPC4 positive allosteric modulators, dose response, cell-based, HEK293 TRPC4/mu-opioid, Fluo-4 calcium, EC20 DAMGO (AID 434941;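 active = earlier screen potentiator hit that boosts the TRPC4 ion channel at some dose, with a dose response; inactive = no potentiation, no dose response, or not a prior hit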;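 note: calcium entry triggered by an EC20 dose of DAMGO at the co-expressed mu-opioid receptor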)
[9] = molecular target: Short transient receptor potential channel 6 (Mus musculus) (UniProt Q61143); test: inhibition of mouse TRPC6 channel, confirmation, selectivity assay for TRPC4 inhibitor project, cell-based, HEK293, membrane potential dye, duplicate (AID 434948;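 active = active in primary screen and both duplicates, each dropping signal beyond three positive-control SD with fluorescence still positive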); conditions: HEK293 TRPC6, membrane potential dye fluorescence, at 10 µM, stimulated with maximal-effect acetylcholine; stronger effect = higher value
Sequence of Short transient receptor potential channel 6 (Mus musculus) (Q61143 whole entry, looked up): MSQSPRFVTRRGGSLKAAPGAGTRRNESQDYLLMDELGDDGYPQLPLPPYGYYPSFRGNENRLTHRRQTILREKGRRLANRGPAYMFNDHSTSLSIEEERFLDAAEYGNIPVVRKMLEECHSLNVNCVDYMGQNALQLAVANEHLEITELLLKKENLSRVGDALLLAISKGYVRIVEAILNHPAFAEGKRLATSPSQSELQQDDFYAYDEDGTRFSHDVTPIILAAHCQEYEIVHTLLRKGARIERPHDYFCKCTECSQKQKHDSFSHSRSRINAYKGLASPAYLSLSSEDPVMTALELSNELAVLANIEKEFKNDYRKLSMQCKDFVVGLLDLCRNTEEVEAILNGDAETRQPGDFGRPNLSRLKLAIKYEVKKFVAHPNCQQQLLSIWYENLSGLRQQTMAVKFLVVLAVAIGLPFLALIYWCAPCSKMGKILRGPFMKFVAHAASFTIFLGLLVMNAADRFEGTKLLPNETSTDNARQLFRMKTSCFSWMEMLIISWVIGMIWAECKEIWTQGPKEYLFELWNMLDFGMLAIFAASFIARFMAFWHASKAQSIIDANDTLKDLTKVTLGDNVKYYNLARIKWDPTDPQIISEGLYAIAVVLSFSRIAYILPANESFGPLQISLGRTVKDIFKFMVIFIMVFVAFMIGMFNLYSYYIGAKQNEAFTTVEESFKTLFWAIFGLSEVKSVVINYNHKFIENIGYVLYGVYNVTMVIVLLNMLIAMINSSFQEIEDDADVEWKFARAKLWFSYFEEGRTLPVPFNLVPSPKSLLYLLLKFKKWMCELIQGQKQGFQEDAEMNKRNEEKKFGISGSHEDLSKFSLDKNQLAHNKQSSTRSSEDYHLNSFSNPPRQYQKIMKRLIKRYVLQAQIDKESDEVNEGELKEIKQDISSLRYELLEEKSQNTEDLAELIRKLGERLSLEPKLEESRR

[10] = molecular target: Short transient receptor potential channel 6 (Mus musculus) (UniProt Q61143); test: activation of mouse TRPC6 channel, confirmation, selectivity assay for TRPC4 activator project, cell-based, HEK293, membrane potential dye, duplicate (AID 434950;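 active = membrane potential signal rise above negative control mean plus 3 SD in both duplicates, also active in the earlier TRPC4 screen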;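 for activation: 0% = buffer only wells and 100% = acetylcholine maximal-effect wells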); conditions: HEK293 TRPC6, membrane potential fluorescence, at 10 µM; stronger effect = higher value
[11] = molecular target: Short transient receptor potential channel 6 (Mus musculus) (UniProt Q61143); test: TRPC6 potentiation by TRPC4 potentiator hits, confirmation, selectivity assay for TRPC4 potentiator project, HEK293 cells, membrane potential dye, duplicate (AID 434952;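 active = compound raising the membrane signal above positive-control mean plus 3 SD in both repeats, and a primary screen hit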); conditions: HEK293 TRPC6, membrane potential dye fluorescence, at 10 µM, maximal acetylcholine added after compound; stronger effect = higher value
[12] = molecular target: Short transient receptor potential channel 4 (Mus musculus) (UniProt Q9QUQ5); test: calcium flux activators in TRPC4/5HT1a cells, counter-screen for TRPC4 activator project, cell-based, second counter screen, HEK293 TRPC4/5HT1a, Fluo-4 (AID 434977;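 active = calcium signal rise above buffer-control mean plus 5 SD in both duplicates, and also a hit in the primary screen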); conditions: Fluo-4 calcium flux, at 10 µM; stronger effect = higher value
[13] = calcium flux inhibitors in TRPC4/5HT1a cells, confirmation, counter-screen for TRPC4 inhibitor project, cell-based, second counter screen, HEK293 TRPC4/5HT1a, Fluo-4 (AID 434978;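 active = primary screen active whose calcium signal fell more than 3 SD beyond the full-serotonin control mean in both duplicate plates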;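 for outcome: serotonin given first at submaximal then at maximal dose after compound preincubation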); conditions: Fluo-4 calcium flux, at 10 µM, serotonin added to trigger calcium flux; stronger effect = higher value
[14] = test system: TRPC4 (mouse), co-expressed with 5HT1a in HEK293; test: calcium flux potentiators in TRPC4/5HT1a cells, confirmation, counter-screen for TRPC4 potentiator project, cell-based, second counter screen, HEK293 TRPC4/5HT1a, Fluo-4 (AID 434979;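 active = signal rise over 3 SD above mean of control wells given weak agonist, in both repeats and first screen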); conditions: Fluo-4 calcium flux, at 10 µM, serotonin added at its EC20 dose; stronger effect = higher value
[15] = calcium flux activation in mu-opioid HEK293 cells, confirmation, counter-screen for TRPC4 activator project, cell-based, HEK293 mu-opioid receptor line (AID 449723;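 active = hit in primary screen, with calcium signal over 5 SD above buffer well mean in both duplicates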;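 note: counter screen cells carry the mu-opioid receptor alone and lack TRPC4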); conditions: Fluo-4 calcium fluorescence, at 10 µM; stronger effect = higher value
[16] = calcium flux enhancement in mu-opioid HEK293 cells, confirmation, counter-screen for TRPC4 allosteric potentiator project, cell-based, HEK293 mu-opioid receptor line (AID 449724;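 active = calcium signal rise more than 3 SD above the low-dose agonist control mean, in both duplicate plates and the primary screen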); conditions: Fluo-4 calcium flux, at 10 µM, compound added before EC20 DAMGO stimulus; stronger effect = higher value

O=C(C[n+]1cccc(CNC(=O)c2ccc(OC(F)F)cc2)c1)Nc1ccc(SC(F)F)cc1
active: inhibition [5] 94%
inactive: outcome [1] | outcome [2] | outcome [3] | outcome [4] | outcome [6] | outcome [7] | outcome [8] | outcome [9] | outcome [10] | outcome [11] | outcome [12] | outcome [13] | outcome [14] | outcome [15] | outcome [16]

COc1ccc(Cn2nnnc2C(c2cc3cc(C)ccc3[nH]c2=O)N2CCN(C)CC2)cc1 (configuration not stated)
active: inhibition [5] 83%
inactive: outcome [1] | outcome [2] | outcome [3] | outcome [4] | outcome [6] | outcome [7] | outcome [8] | outcome [9] | outcome [10] | outcome [11] | outcome [12] | outcome [13] | outcome [14] | outcome [15] | outcome [16]

COc1ccc(C2CC2/C(=N/O)c2ccccc2)cc1 (configuration not stated)
inactive: outcome [1] | outcome [2] | outcome [3] | outcome [4] | outcome [6] | outcome [7] | outcome [8] | outcome [9] | outcome [10] | outcome [11] | outcome [12] | outcome [14] | outcome [15] | outcome [16]
active: inhibition [5] 94% | inhibition [13] 7.57%

Fc1ccccc1CNCCC(Cc1ccccc1)c1ccc2c(c1)OCO2 (configuration not stated)
inactive: outcome [1] | outcome [2] | outcome [3] | outcome [4] | outcome [5] | outcome [6] | outcome [7] | outcome [8] | outcome [9] | outcome [11] | outcome [12] | outcome [13] | outcome [14] | outcome [15] | outcome [16]
active: activation [10] 48%

COC(=O)c1cccc(NC(=S)Nc2cccc(Cl)c2Cl)c1
active: inhibition [5] 78%
inactive: outcome [1] | outcome [2] | outcome [3] | outcome [4] | outcome [6] | outcome [7] | outcome [8] | outcome [9] | outcome [10] | outcome [11] | outcome [12] | outcome [13] | outcome [14] | outcome [15] | outcome [16]

CCCCc1nc2ccccc2c(N)c1CCC (tested in a mixture with another compound)
inactive: outcome [1] | outcome [2] | outcome [3] | outcome [4] | outcome [7] | outcome [8] | outcome [10] | outcome [11] | outcome [12] | outcome [14] | outcome [15] | outcome [16]
active: inhibition [5] 96% | inhibition [6] 69% | inhibition [9] 18% | inhibition [13] 32.6%

O=C(O)c1cc(NN=C2c3ccccc3-c3ccccc32)ccc1Cl
inactive: outcome [1] | outcome [2] | outcome [3] | outcome [4] | outcome [6] | outcome [7] | outcome [8] | outcome [10] | outcome [11] | outcome [12] | outcome [14] | outcome [15] | outcome [16]
active: inhibition [5] 98% | inhibition [9] 32% | inhibition [13] 11.8%
